Data taken from PubChem BioAssay (NCI).
“And” between values parts separate entries of the source, which are not always exact repeats. Identical values can stand only once. Compounds without any hit were thinned out: in the full panel of roughly 83,000, 20% have a hit.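 Single-dose data. Exposure time 48 hours. Values below 10 considered active.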 Unmarked numbers belong to inactive results. The source made the active and inactive calls.

Tested on: MDA-MB-468 breast
Test: NCI-60 one-dose screen, 48 h (100 = growth as untreated, 0 = no growth, -100 = all killed)
Settings: 10 µM unless noted

Row | Compound | growth
1 | O=C(Nc1cccc(-n2cc(-c3ccncc3)c(-c3ccc(Cl)c(O)c3)n2)c1)Nc1cccc(C(F)(F)F)c1 | 10.5%
2 | Cc1onc(-c2ccccc2Cl)c1C(=O)N[C@@H]1C(=O)N2[C@@H]1SC(C)(C)[C@@H]2C(=O)O | 109%
3 | C/C(C=O)=C\c1ccc2c(c1)OCO2 | 94.8%
4 | CN1C(=O)c2cc(Cl)nc3c(NC(=O)c4cccc(Cl)c4)c(Cl)c(NC(=O)c4cccc(Cl)c4)c1c23 | -19.6% (active)
5 | CSC(=S)N/N=C(\C)c1ccccn1 | -19.5% (active)
6 | COc1ccc(C(=O)Nc2cccc(C3CCc4c(cc(OC)c(OC)c4OC)O3)c2)cc1 (configuration not stated) | 12.4%
7 | COc1cc(/C=C\c2cc(OC)c(OC)c(OC)c2)cc(N)c1OC | 58.4%
8 | CCCCCCCC(=O)SCC/C=C/[C@@H]1CC(=O)NCc2nc(co2)C2=N[C@@](C)(CS2)C(=O)N[C@@H](C(C)C)C(=O)O1 | -0.758% (active)
9 | O=C1C=CC(=O)N1c1ccc2c(c1)Cc1cc(F)ccc1-2 | 92.6%
10 | CCOc1ccc2nc3cc(N)ccc3c(N)c2c1 | -84.6% (active) and -33.5% (active)
11 | COc1ccc([C@@H]2c3[nH]c4ccccc4c3C[C@H]3C(=O)N(C4CCN(CC5CCCCC5)CC4)CC(=O)N23)c(OC)c1 | 58.7%
12 | Cc1c2c(cc[n+]1Cc1ccc(F)cc1)c1ccc(OCc3cccc(F)c3)cc1n2Cc1cccc(F)c1 | -85.6% (active)
13 | NC(=S)N1N=C(c2ccc(Cl)cc2)CC1c1cc2ccccc2[nH]c1=O (configuration not stated) | 111%
14 | C#CC(=O)Nc1cccc2c1cc(C)n2-c1nc2c(c(NCc3ccccc3)n1)CCCC2 | -63.3% (active)
15 | Nc1ccccc1-c1ccc(-c2ccc(Cl)cc2)c2c1[nH]c1ccccc12 | 91.5%
16 | C1CN(SSN2CCOCC2)CCO1 | -66.4% [100 µM] (active)
17 | COc1cc(-c2nn(-c3cccc(NC(=O)NCCNS(=O)(=O)c4ccc(Cl)cc4)c3)cc2-c2ccncc2)ccc1Cl | -35.8% (active)
18 | COc1ccc(Nc2nc(SCC(C)C)nc(-c3ccc(F)cc3)c2C#N)cc1 | 32.6%
19 | CCCCc1ccc(NC(=O)C(F)(F)F)cc1 | 109%

Row | Compound | growth
20 | COc1ccc(-c2cc3cnc4ccccc4c3oc2=O)cc1 | 99.8%
21 | CCCCCCCCCCC[C@@H](C[C@H]1OC(=O)[C@H]1CCCCCC)OC(=O)[C@@H](CC(C)C)NC=O | 101%
22 | O=C1C=CC(=O)N1c1ccc2ccccc2c1 | 51.3% and 62.7%
23 | CCCCCn1sc(=O)n(Cc2ccc(CNC(=O)OCc3ccc4c(Cl)cc(Cl)c(O)c4n3)cc2)c1=O | 59.8%
24 | c1cc(NCCc2ccncc2)nc(-n2cnc3ccccc32)c1 | 95%
25 | COC1=CC(=O)c2nc(Cl)ccc2C1=O | -51% (active)
26 | CN1CCCNc2c(c(=O)c2=O)NCCCN(C)CCCNc2c(c(=O)c2=O)NCCCN(C)CCCNc2c(c(=O)c2=O)NCCCN(C)CCCNc2c(c(=O)c2=O)NCCCN(C)CCCNc2c(c(=O)c2=O)NCCCN(C)CCCNc2c(c(=O)c2=O)NCCCN(C)CCCNc2c(c(=O)c2=O)NCCC1 | 32.9%
27 | Cc1[nH]c(C(=O)Nc2nc3ccc(NC(=O)CCN)cc3s2)c(Cl)c1Cl | 69.4%
28 | Cc1c(C(N)=O)sc2ncn(CC(=O)NN=C3CCCCC3)c(=O)c12 | 109%
29 | COc1ccc(-c2nnc(-c3ccc4c(c3)nc(-c3ccncc3)n4C3CCCCC3)o2)cc1 | 75.2%
30 | CN1CC=C(c2cc(NC(=O)Nc3ccc(Oc4ccnc(NC(=O)C5CC5)c4)c(F)c3)cc(C(F)(F)F)c2)CC1 | -30.3% (active)
31 | Cc1ccc(S(=O)(=O)NCC[C@@H]2C[C@H]2c2cc3ccccc3s2)cc1 | 83.7%
32 | Brc1ccsc1Br | 103%
33 | Cc1ncc(C(=O)Nc2ccc(CN3CCN(C)CC3)c(C(F)(F)F)c2)cc1C#Cc1c(N)ncc2ccc(F)cc12 | 48.2%
34 | O=c1n(C2OC(CO)C(O)C2O)ccc2nccn12 (configuration not stated) | 122%
35 | Cc1ccc(Nc2nc(N)c3ccccc3n2)cc1Cl | 48%
36 | O=C(O)c1cccc(S(=O)(=O)c2ccccc2)c1 | 94.7%
37 | COc1cc(NS(=O)(=O)C(C)C)cc(-c2cc(-c3ccc(N4CCNCC4)cc3)cnc2N)c1 | 92.2%
